Results published in PubChem BioAssay (Tox21).
Results filed as inconclusive are left out. Unmarked numbers belong to inactive results. The source made the active and inactive calls. Calls follow the shape of the dose curve; as a rule, active = well fitted curve in the direction sought with a large enough effect in the repeat runs; inconclusive = weak or mixed curves; inactive = no such curve, though single readings can be large; an effect the other way counts as inactive or inconclusive.

Assay: qHTS assay for identifying genotoxic compounds that show differential cytotoxicity against isogenic chicken DT40 cell lines with known DNA damage response pathways - Rev3 mutant cell line (AID 743014); also: nearly all actives have a fitted effect of over 55% in size
Conditions: chicken DT40 Rev3-/- viability, CellTiter-Glo, 40 h; series mostly up to 68.4 µM; activity, negative = cytotoxicity: at the top concentration
% is scaled to controls: 0 for no effect and ±100 for the full control effect; potency is read from the fitted curve at half-maximal effect.

SMILES	activity, negative = cytotoxicity	Potency
C=CCOC(=O)CCCCCC	3.26%	
O=[N+]([O-])c1c(Cl)cc(Cl)cc1Cl	2.83%	
O=C1OCCO1	0.117% [at 95 µM]	
CC(=O)O[Si](C)(OC(C)=O)OC(C)=O	6.55% [at 95 µM]	
CCCCCC/C=C/C(=O)OC	5.31%	
NCc1ccc(S(N)(=O)=O)cc1	9.35% [at 31.4 µM]	
CCCCOC(=O)[C@H](C)O	13.1%	
CCCCCCC1(C)CCC(=O)O1 (stereo not drawn)	-9.64%	
C=CCN1C[C@H](C(=O)N(CCCN(C)C)C(=O)NCC)C[C@@H]2c3cccc4[nH]cc(c34)C[C@H]21	-16.5%	
[O]=[Mo](=[O])=[O]	7.94% [at 31.4 µM]	
c1ccc2cnccc2c1		30.6 µM (active)
O=NN(CCCl)C(=O)NC1CCCCC1	13.7%	
CCCCCc1cccc(=O)o1	-15.2%	
Cc1ccc(N)cc1S(=O)(=O)O	-11%	
OCC(O)CN1CCN(c2ccccc2)CC1 (stereo not drawn)	1.84%	
CO[Si](CCCn1c(=O)n(CCC[Si](OC)(OC)OC)c(=O)n(CCC[Si](OC)(OC)OC)c1=O)(OC)OC	-13.7%	
C=CCCCCCCCCC(=O)OCCCC	0.543%	
CC(Oc1cc(Cl)ccc1Cl)C(=O)O (stereo not drawn)	-29.9%	

Assay: qHTS assay for identifying genotoxic compounds that show differential cytotoxicity against isogenic chicken DT40 cell lines with known DNA damage response pathways - Rad54/Ku70 mutant cell line (AID 743015); also: nearly all actives have a fitted effect of over 60% in size
Conditions: DT40 Rad54/Ku70 mutant viability, CellTiter-Glo, 40 h; series mostly up to 66.8 µM; activity change, negative = cytotoxicity: at the top concentration

SMILES	activity change, negative = cytotoxicity	Potency
O/N=C/C=N/O	-19.4%	
C=CCOC(=O)CCCCCC	0.836%	
O=[N+]([O-])c1c(Cl)cc(Cl)cc1Cl	6.21%	
O=C1OCCO1	6.15% [at 95.1 µM]	
Nc1nc(-c2ccccc2)c(Br)c(=O)[nH]1	16.4%	
CCC(C)C(=O)OCCc1ccccc1 (stereo not drawn)	-3.92%	
CC(=O)O[Si](C)(OC(C)=O)OC(C)=O	9.09% [at 95.1 µM]	
NCc1ccc(S(N)(=O)=O)cc1	1.04% [at 30.7 µM]	
CCCCOC(=O)[C@H](C)O	5.89%	
CCCCCCC1(C)CCC(=O)O1 (stereo not drawn)	-3.9%	
Cc1ccccc1C(N)=O	1.02%	
[O]=[Mo](=[O])=[O]	0.0912% [at 30.7 µM]	
c1ccc2cnccc2c1		54.5 µM (active)
Cc1cccc(Cl)c1	-13%	
O=NN(CCCl)C(=O)NC1CCCCC1	7.79%	
CCCCCc1cccc(=O)o1	3.82%	
CCCCCC(C)O (stereo not drawn)	-17.2%	
OCC(O)CN1CCN(c2ccccc2)CC1 (stereo not drawn)	0.36%	
CC(C)=CCC/C(C)=C/COC=O	-6.68%	
CC(=O)CCc1ccc(OC(C)=O)cc1	7.16%	
Cc1ncc([N+](=O)[O-])n1CC(C)O (stereo not drawn)	8.52%	
CC(=O)Nc1ccc(OC(=O)c2ccccc2OC(C)=O)cc1	5.53%	
CC/C=C\CCOC(=O)c1ccccc1O	-10.1%	
C=CCCCCCCCCC(=O)OCCCC	4.65%	
CC(O)COC(C)(C)C (stereo not drawn)	1.06%	
